For 52 compounds, INHIBITION results are on record in ChEMBL document CHEMBL4513216, “Probing the Open Global Health Chemical Diversity Library for Multistage-Active Starting Points for Next-Generation Antimalarials” (ACS Infect Dis, 2020).

Hit rate of the full screen: of about 69,000 compounds, about 8,600 (12%) showed an effect of 50% or more. Only a selection was taken, and strong results are over-represented in it overall.

For this experiment, the system named is Plasmodium berghei. The experiment can be described thus: Screen against P. berghei liver stage (PbLuc), transformed with Luciferase, at 10uM. In kind it is functional, HepG2. The note with it: tested at 10 uM.
`CCN(CC1CN(Cc2nc(C3CC3)no2)CCO1)c1cccnn1` (configuration not stated): the INHIBITION is 87.6%.

For the compound `Cc1cc(C(=O)N2CCc3ncc(CN4CCOCC4)n3CC2)no1`, the INHIBITION was 35.8%.

Consider `Cc1ccc2nc(C(=O)N3C[C@@H](C(=O)O)[C@H](c4cccnc4)C3)cn2c1`, for which the INHIBITION came to -10.1%.

In the case of `Cc1c(CS(C)(=O)=O)cccc1NC(=O)CC1CCCC1`, the INHIBITION came to -15.9%.

As for `CCNC(=O)[C@@H]1C[C@@H](N)CN1Cc1ccc(Sc2ccc(C)cc2)o1`, the INHIBITION is given as 77.7%.

For the compound `CCc1nn(-c2cc(Oc3cc(C)ccc3C)nc(C)n2)c(N)c1C#N`, the INHIBITION was 64.9%.

As for `Cn1ncc(N2CCN(Cc3ccc(S(C)(=O)=O)cc3)CC2)cc1=O`, the INHIBITION is recorded as 27.6%.

Turning to `C1CCN(CCOC2CCNCC2)CC1`, the INHIBITION worked out at 3.63%.

For `Cc1nc(C)n(CC2CCCCN2CC(=O)N(C)Cc2ccco2)n1` (configuration not stated), the INHIBITION amounted to 28.6%.

For `Cc1cc(CNC(=O)Nc2cccc(COCCOC(C)C)c2)no1`, the INHIBITION is listed as 29.5%.

As for `CCc1ccc(C(O)CN2CCN(c3cccc(OC)c3)CC2)cc1` (configuration not stated), the INHIBITION is 54%.

Turning to `O=C(NCCCn1ccnc1)NCC(c1ccco1)N1CCCCC1` (configuration not stated), the INHIBITION was -67.3%.

For the compound `CCCC1(NC(=O)C(c2ccc(F)cc2)N(C)C)CC1` (configuration not stated), the INHIBITION came out at 53.6%.

As to `Cc1noc([C@H]2CC[C@@H]3[C@@H](CCN3c3ncccn3)O2)n1`, the INHIBITION was found to be 51.4%.

Take `c1ccc(CN2Cc3nccn3CC(Cn3cccn3)C2)nc1` (configuration not stated): the INHIBITION came out at 56.6%.

For `CCOCCn1c(=O)[nH]c2cc(C(=O)N(C)Cc3ccno3)ccc21`, the INHIBITION was 8.35%.

Regarding `NC(=O)C1CCN(c2nccc(-c3c[nH]nc3C3CCCCC3)n2)CC1`, the INHIBITION amounted to 57.5%.

For `OCCC1CN(c2ncnc3[nH]cnc23)CCN1Cc1ccccc1F` (configuration not stated), the INHIBITION turned out to be 10.3%.

For the compound `COc1cccc(CN2CCC(c3nn(CCN)c4nccnc34)C2)c1` (configuration not stated), the INHIBITION came out at 7.52%.

In the case of `O=C(c1cscn1)N1CC[C@@H]2[C@@H]1CCN2C1CCOCC1`, the INHIBITION is -23.1%.

Take `Cc1nc(N2CCCCC2)ncc1-c1cc(O)nc(N2CCCCC2)n1`: the INHIBITION was 25.1%.

As to `Cc1ncsc1CN1C[C@H](OCC(C)C)[C@H]2OCCC[C@H]21`, the INHIBITION worked out at -37.9%.

On to `OC(COCc1ccccc1F)CN1CCC(Cn2cccn2)CC1` (configuration not stated), for which the INHIBITION turned out to be 46.3%.

As for `Cc1noc(-c2ccnc(N3CCC(N4CCCC4)CC3)c2)n1`, the INHIBITION was 48.5%.

As for `CCC(CN1CCCC1)n1cncc1-c1cnn(Cc2ccccc2)c1` (configuration not stated), the INHIBITION amounted to 3.5%.

`CN1CC[C@H](N(Cc2ccccc2)Cc2ccccc2)C[C@H](O)C1`: the INHIBITION was 32.1%.

Take `CC(C)N(Cc1cccnc1)C(=O)CNc1ccc(C#N)cc1`: the INHIBITION was -21%.

For `COc1ccc(F)c(CN(CCCn2ccnc2)Cc2ccc(C)s2)c1`, the INHIBITION is recorded as 86.9%.

For `COc1ccc(-c2ccc(C(=O)N3CCOCC3CC(N)=O)o2)cc1` (configuration not stated), the INHIBITION amounted to -71.5%.

Take `CCN(CC)C(=O)CN1CCC(c2nc(C)c3c(n2)N(C)CCC3)CC1`: the INHIBITION is given as 8.12%.

With `CN(C)c1ncc(-c2cc(C(=O)N3CCCC3)n(CC3CC3)c2)cn1`, the INHIBITION came out at 3.58%.

For the compound `Cc1cccc(C)c1OCC(=O)NS(=O)(=O)c1c(C)noc1C`, the INHIBITION was -55.8%.

`CC(=O)N1[C@H](Cn2cncn2)C[C@@H]2CN(Cc3cccnc3)CC[C@@H]21`: the INHIBITION was 35.4%.

For the compound `Cc1ccc(CN2CCCC3(COCCN(Cc4c[nH]nn4)C3)C2)o1` (configuration not stated), the INHIBITION was 30.5%.

For `COCCNC(=O)Nc1ccc(-n2cncn2)c(C(F)(F)F)c1`, the INHIBITION is recorded as 21.8%.

In the case of `Cn1ncc2c1CCCC2NCc1cccc(C(F)(F)F)c1` (configuration not stated), the INHIBITION came to 89.1%.

On to `CCC(C)c1csc(NC(=O)c2sc(-c3nnc[nH]3)nc2C)n1` (configuration not stated), for which the INHIBITION is 37.8%.

As for `CC(C)n1cc(CN2CCCN(C(=O)C(C)n3cccn3)CC2)cn1` (configuration not stated), the INHIBITION worked out at 38.5%.

As for `CCC(CC)C(=O)N1CCOC2(COCCN(CC(=O)NC)C2)C1` (configuration not stated), the INHIBITION is given as -13%.

`CN(C1CCCC1)C(C)(C)C(=O)NCCS(C)(=O)=O`: the INHIBITION came to 42.4%.

`CN(C)CC1COCCN1C(=O)c1ccccc1C(=O)c1ccccc1` (configuration not stated): the INHIBITION stood at 22.6%.

Turning to `O=C(NCCSCc1ccco1)c1ccc(N2CCOCC2)cc1`, the INHIBITION was 17.7%.

On to `COCCC(=O)N1CCCC(c2n[nH]cc2C)C1` (configuration not stated), for which the INHIBITION was 36%.

Turning to `CSc1ccc(CN(C(=O)c2cc(C)[nH]c(=O)c2)C2CC2)cc1`, the INHIBITION came out at 50.8%.

Take `CS(=O)(=O)NCc1nnc2n1CCN(CC1CC1)C2`: the INHIBITION stood at 39.2%.

Regarding `O=C(c1cscn1)N1C[C@H](OCc2cccnc2)[C@H]2COC[C@H]21`, the INHIBITION is reported as 3.58%.

For the compound `Cc1nc(NC2CCOCC2)cc(C2CCN2S(C)(=O)=O)n1` (configuration not stated), the INHIBITION is 30.6%.

Take `COc1ncccc1CN1CC[C@]2(C[C@@H](OCc3ccccn3)CO2)C1`: the INHIBITION came out at -3.52%.

As to `Cc1ccccc1CN(C)C(=O)c1cc(C2CCCN2C)ccn1` (configuration not stated), the INHIBITION is listed as 34%.

In the case of `CC(=O)N[C@@H]1CN(C2CCN(c3cccc(Cl)c3)CC2)C[C@H]1C(C)C`, the INHIBITION is on record as 30.8%.

For the compound `CC(C)CC1SCC(=O)Nc2c1cnn2C1CCCC1` (configuration not stated), the INHIBITION is reported as -37.2%.

In the case of `CCCC(=O)NC1CCN(c2ccccc2S(=O)(=O)CC)CC1`, the INHIBITION was found to be 58.5%.
